Rows were chosen to be rich in hits. Some 12% of all compounds tested hit in one or more screens of this group.
BAZ2B inh: qHTS Assay for Inhibitors of BAZ2B; Bromodomain adjacent to zinc finger domain protein 2B (Homo sapiens), Q9UIF8; AlphaScreen BAZ2B-H3K14Ac peptide displacement; Potency, µM (series often up to 114 µM), for the others: top-dose activity change, negative = inhibition, most hits filed as inhibitors; hit rate 4.4% among 360,000; AID 504333, 2011; also: % is scaled to controls: 0 for no effect and ±100 for the full control effect; nearly all actives have a fitted effect of over 60% in size
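Complex of BAZ2B and biotin-H3K14Ac (50 nM apiece) forms over 30 min at RT, then faces library compounds up to 110 uM for another 30 min; AlphaScreen beads added, 20 min dark incubation, luminescence read.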
Sfp inh: qHTS Assay for Inhibitors of Bacillus subtilis Sfp phosphopantetheinyl transferase (PPTase). 4'-phosphopantetheinyl transferase ffp (Bacillus subtilis), Q9F4F7. Biochemical Sfp PPTase activity, qHTS. Potency, µM, inactives show largest response in the series, negative = inhibition, usual class: inhibitors. hit rate 3.5% among 310,000. AID 1490, 2009;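 also: the enzyme is Sfp with the accession as filed and its product quenches rhodamine fluorescence; 0% = enzyme reaction without inhibitor and -100% = no enzyme wells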
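Fluorescence-quenching assay: 15 nM Sfp-PPTase preincubated 15 min at room temperature with compound, then 5 uM rhodamine-CoA and 12.5 uM BHQ-2-labelled YbbR peptide added. Fluorescence (ex 525/em 598 nm) read at start and after 30 min; difference gives rate.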
HP1b chromo inh: HTS for Inhibitors of HP1-beta Chromodomain Interactions with Methylated Histone Tails | hit rate 0.56% among 390,000 | AlphaScreen HP1-beta / biotin-H3K9me3 peptide binding | Chromobox protein homolog 1 (Homo sapiens), P83916 | Potency, µM (series often up to 114 µM), inactives show top-dose activity change, negative = inhibition, usual class: inhibitors; also: nearly all actives have a fitted effect of over 70% in size
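AlphaScreen: HP1-beta (50 nM) preformed 30 min with biotin-H3(1-18)K9me3 peptide (50 nM) in PBS pH 7.4, 0.01% Tween-20. Compound added for 30 min at RT, then streptavidin donor/nickel chelate acceptor beads (10 ug/mL) for 30 min.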
L3MBTL1 block: qHTS Assay for the Inhibitors of L3MBTL1. Potency, µM (doses to about 57.1 µM), inactives show top-dose activity, negative = inhibition, usual class: inhibitors. AlphaScreen L3MBTL1–H3K9me1 peptide binding. hit rate 0.66% among 230,000. AID 485360, 2010. Lethal(3)malignant brain tumor-like protein 1 (Homo sapiens), Q9Y468; also: % is scaled to controls: 0 for no effect and ±100 for the full control effect; nearly all actives have a fitted effect of over 60% in size
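Displacement of a biotinylated histone H3(1-15) peptide monomethylated at Lys9 (75 nM) from L3MBTL1 (50 nM) was measured by AlphaScreen after a 30 min room-temperature compound incubation; cefsulodin titration served as intraplate control.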
G9a inh: qHTS Assay for Inhibitors of Histone Lysine Methyltransferase G9a. Histone-lysine N-methyltransferase EHMT2 (Homo sapiens), Q96KQ7. G9a H3K9 monomethylation, AlphaScreen, 2 h. Potency, µM (highest dose often 102 µM), for the others: top-dose activity, negative = inhibition, actives largely listed as inhibitors. hit rate 8.8% among 350,000. AID 504332, 2011; also: % is scaled to controls: 0 for no effect and ±100 for the full control effect; nearly all actives have a fitted effect of over 75% in size
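AlphaScreen detection with an anti-monomethyl H3K9 antibody quantified product after a 2 h room-temperature reaction containing 500 nM biotinylated H3K9 peptide, 20 µM SAM and 20 nM enzyme, which had been preincubated 15 min with compound.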
JMJD2A Tudor: qHTS Assay for Inhibitors of JMJD2A-Tudor Domain | Lysine-specific demethylase 4A (Homo sapiens), O75164 | AlphaScreen JMJD2A-Tudor / H3K4me3 peptide binding | Potency, µM (doses to about 114 µM), for inactives: at the top dose activity change, negative = inhibition, hits mostly inhibitors | hit rate 4.4% among 390,000; also: % is scaled to controls: 0 for no effect and ±100 for the full control effect; nearly all actives have a fitted effect of over 50% in size
Active calls of the source: *; ? = inconclusive; · = no result given; [ ] = dose if it differs, or a comment. Calls follow the shape of the dose curve; as a rule, active = well fitted curve in the direction sought with a large enough effect; inconclusive = small, poorly fitted or top-dose-only effect, or another doubt; inactive = no such curve, though single readings can be large; an effect the other way counts as inactive or inconclusive. Potency is read from the fitted curve at half-maximal effect.

SMILES	BAZ2B inh	Sfp inh	HP1b chromo inh	L3MBTL1 block	G9a inh	JMJD2A Tudor
CN1C(=O)C2(c3ccccc31)N(c1cccc(C(F)(F)F)c1)C(=O)CS2(=O)=O (stereo not given)	0%[57.1 µM]	·	16%	·	-6%[59 µM]	-10%
CCOc1ccc(C(=O)c2cn(CC(=O)Nc3ccc(OC)cc3)c3cc4c(cc3c2=O)OCCO4)cc1	0%	·	39%	·	-28%[59 µM]	-1%
CC(C)(C)C1CCc2c(sc3nc(SCC(=O)O)nc(N)c23)C1 (stereo not given)	-13%	-2%	14%	5%	28µM*	-12%
CCOC(=O)c1c(NC(=O)COc2ccccc2Br)sc2c1CCCCC2	14%	·	-6%	·	10µM*	-5%
C=CCNC(=O)c1ccc(C2SCC(=O)N2Cc2ccco2)cc1 (stereo not given)	?	?	-8%	·	8%[59 µM]	?
COC(=O)c1ccc(C2C(C(=O)c3cc4ccccc4o3)=C(O)C(=O)N2c2cc(C)on2)cc1 (stereo not given)	-22%	-7%	-8%[57 µM]	·	45µM*	?
O=C(CNC(=O)c1ccc2ccccc2c1)OC(C(=O)Nc1cc(C(F)(F)F)ccc1Cl)c1ccccc1 (stereo not given)	·	·	·	·	·	-18%
Cc1ccc(Nc2nc(=O)c3cccnc3s2)cc1	0%	8%	30%	2%	-10%[59 µM]	-9%
CCCCCC(=O)Nc1ccc(N2CCOCC2)c(S(=O)(=O)Nc2ccc(OC)cc2)c1	9%	·	10%	-1%	11µM*	-15%
O=c1c2cnn(-c3ccc(Cl)cc3)c2ncn1Cc1ccc(Cl)cc1Cl	-1%	·	20%	·	8%[59 µM]	-2%
COc1cccc(Cn2c(=O)c(CCc3ccccc3)nc3cncnc32)c1	·	-6%	·	·	-3%[0.501 µM]	·
Cc1nc2ccccc2c(=O)n1NC(=O)COc1ccccc1	-22%	2%	4%	·	-43%[12.7 µM]	-17%
CCOc1ccccc1NC(=O)C1CCN(S(=O)(=O)c2c(C)noc2/C=C/c2ccc(C)cc2)CC1	2%	·	27%[57 µM]	·	-3%[59 µM]	-6%
COc1ccc(C(=O)CSc2nnc(-c3cnccn3)n2Cc2ccco2)cc1	?	-25%	9%	-5%	?	?
FC(F)(F)c1ccccc1NC(=S)Nc1cccc2cnccc12	?	20µM*	?	1%	35µM*	-28%
O=C(Cc1ccc(F)cc1)Nc1nnc2n1CCS2	56µM*	·	6%[57 µM]	·	10µM*	?
O=S(=O)(Cc1ccccc1)N1CCN(Cc2ccccc2)CC1	-2%	19%	18%	4%	-7%[12.7 µM]	-12%
O=C(NC(=S)Nc1ccc2[nH]c(=O)[nH]c2c1)c1ccccc1Cl	-9%	2%	25%	·	·	1%
